This is part of a sample that, as a whole, favours compounds with a hit. Of some 83,000 tested, about 20% had one in any assay.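 48-hour exposure, single concentration, 96-well plates; percent growth endpoint where 0 means no net growth. Active: below 10.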 The source made the active and inactive calls.
What was measured:
Assay in all cases: NCI-60 one-dose screen, 48 h (100 = growth as untreated, 0 = no growth, -100 = all killed)
Conditions in all cases: 10 µM unless noted
DU-145 prostate = test system: DU-145 prostate
K-562 leukemia = test system: K-562 leukemia
MALME-3M melanoma = test system: MALME-3M melanoma
MDA-MB-231 breast = test system: MDA-MB-231 breast
RXF 393 renal = test system: RXF 393 renal
SF-268 CNS = test system: SF-268 CNS
SF-295 CNS = test system: SF-295 CNS
SF-539 CNS = test system: SF-539 CNS
UACC-257 melanoma = test system: UACC-257 melanoma
M14 melanoma = test system: M14 melanoma
HCT-15 colon = test system: HCT-15 colon
HT29 colon = test system: HT29 colon
SNB-75 CNS = test system: SNB-75 CNS
SNB-19 CNS = test system: SNB-19 CNS
U251 CNS = test system: U251 CNS
PC-3 prostate = test system: PC-3 prostate
SK-MEL-5 melanoma = test system: SK-MEL-5 melanoma
UACC-62 melanoma = test system: UACC-62 melanoma
SK-MEL-28 melanoma = test system: SK-MEL-28 melanoma
LOX IMVI melanoma = test system: LOX IMVI melanoma

Measured: growth

COC(=O)c1ccc2oc(NC(=O)c3ccc(N4CCOCC4)c([N+](=O)[O-])c3)nc2c1
inactive: DU-145 prostate 102% | K-562 leukemia 84.6% | MALME-3M melanoma 90.5% | MDA-MB-231 breast 100% | RXF 393 renal 119% | SF-268 CNS 97.4% | SF-295 CNS 97.7% | SF-539 CNS 89.6% | UACC-257 melanoma 97.9% | M14 melanoma 98.8% | HCT-15 colon 107% | HT29 colon 95.6% | SNB-75 CNS 79.7% | SNB-19 CNS 92.4% | U251 CNS 92.2% | PC-3 prostate 89.5% | SK-MEL-5 melanoma 104% | UACC-62 melanoma 90.6% | SK-MEL-28 melanoma 97.4%

O=C(Nc1ccccc1Cl)OCCN1CCOCC1
inactive: DU-145 prostate 109% | K-562 leukemia 90.6% | MALME-3M melanoma 114% | MDA-MB-231 breast 111% | RXF 393 renal 114% | SF-268 CNS 107% | SF-295 CNS 103% | SF-539 CNS 105% | UACC-257 melanoma 105% | M14 melanoma 90.7% | HCT-15 colon 102% | HT29 colon 75.9% | SNB-75 CNS 111% | SNB-19 CNS 103% | U251 CNS 103% | PC-3 prostate 77.5% | SK-MEL-5 melanoma 108% | LOX IMVI melanoma 102% | SK-MEL-28 melanoma 110%

CN(C)c1ccc(/C=C2\C=C(c3ccccc3)N(CCc3ccccc3)C2=O)cc1
active: SNB-75 CNS -29.1%
inactive: DU-145 prostate 60.4% | K-562 leukemia 90.6% | MALME-3M melanoma 57.7% | MDA-MB-231 breast 84.6% | RXF 393 renal 81.4% | SF-268 CNS 43.8% | SF-295 CNS 53.9% | SF-539 CNS 61.6% | UACC-257 melanoma 76.8% | M14 melanoma 51.7% | HCT-15 colon 83.2% | HT29 colon 77.8% | SNB-19 CNS 46.6% | U251 CNS 33.2% | PC-3 prostate 52.3% | SK-MEL-5 melanoma 82.7% | UACC-62 melanoma 67.3% | SK-MEL-28 melanoma 89.8%

COc1ccc(-c2cc(-c3cc(OC)ccc3O)[nH]c(=O)c2C#N)cc1
inactive: DU-145 prostate 79.8% | K-562 leukemia 23.7% | MALME-3M melanoma 60.7% | MDA-MB-231 breast 45% | RXF 393 renal 81.2% | SF-268 CNS 61.3% | SF-295 CNS 54% | SF-539 CNS 39.4% | UACC-257 melanoma 61% | M14 melanoma 27% | HCT-15 colon 60.2% | HT29 colon 28.4% | SNB-75 CNS 58.9% | SNB-19 CNS 65.4% | U251 CNS 22.5% | PC-3 prostate 52% | SK-MEL-5 melanoma 31.4% | LOX IMVI melanoma 40.5% | SK-MEL-28 melanoma 67.5%

CSc1nc2sc3cc(Cl)ccc3n2c(=N)c1C#N
active: RXF 393 renal -0.36%
inactive: DU-145 prostate 96.1% | K-562 leukemia 110% | MALME-3M melanoma 40.1% | MDA-MB-231 breast 72.8% | SF-268 CNS 47.3% | SF-295 CNS 26.1% | SF-539 CNS 70.2% | UACC-257 melanoma 45.7% | M14 melanoma 82.4% | HCT-15 colon 94.7% | HT29 colon 33% | SNB-75 CNS 26% | SNB-19 CNS 81.8% | U251 CNS 89.4% | PC-3 prostate 66.4% | SK-MEL-5 melanoma 45.2% | LOX IMVI melanoma 86.8% | SK-MEL-28 melanoma 41.9%

C[C@@H]1C(=O)N(C[C@@H](Cc2ccccc2)NC(=O)OCc2ccccc2)[C@]1(Cc1ccccc1)C(=O)OCc1ccccc1
active: SK-MEL-5 melanoma -6.61%
inactive: DU-145 prostate 78.3% | K-562 leukemia 36.5% | MALME-3M melanoma 24.9% | MDA-MB-231 breast 41.9% | RXF 393 renal 34.8% | SF-268 CNS 56.7% | SF-295 CNS 21.4% | SF-539 CNS 59.6% | UACC-257 melanoma 19.7% | M14 melanoma 44.8% | HCT-15 colon 41.6% | HT29 colon 50.7% | SNB-75 CNS 61.1% | SNB-19 CNS 44.3% | U251 CNS 34.6% | PC-3 prostate 14.2% | UACC-62 melanoma 43.3% | SK-MEL-28 melanoma 63.9%

O=C(NC(=S)Nc1ccc(-c2nc3ccccc3[nH]2)cc1)c1ccc2ccccc2c1
active: MALME-3M melanoma -12% | MDA-MB-231 breast -18.6% | RXF 393 renal -66.3% | SF-539 CNS -30.8% | SNB-75 CNS -62.4%
inactive: DU-145 prostate 18.8% | K-562 leukemia 59.9% | SF-268 CNS 51% | SF-295 CNS 19.7% | UACC-257 melanoma 49.2% | M14 melanoma 38% | HCT-15 colon 29.2% | HT29 colon 21.8% | SNB-19 CNS 66.2% | U251 CNS 13.9% | PC-3 prostate 22.8% | SK-MEL-5 melanoma 14.7% | UACC-62 melanoma 34.1% | SK-MEL-28 melanoma 40.5%
